# According to ChEMBL document CHEMBL2218924, “A broad activity screen in support of a chemogenomic map for kinase signalling research and drug discovery” (Biochem J, 2013):
# Tests used:
# [1] = target: T1, Ephrin type-B receptor 1 (Homo sapiens) (UniProt P54762); settings: at 10 µM
# T1 sequence (whole entry): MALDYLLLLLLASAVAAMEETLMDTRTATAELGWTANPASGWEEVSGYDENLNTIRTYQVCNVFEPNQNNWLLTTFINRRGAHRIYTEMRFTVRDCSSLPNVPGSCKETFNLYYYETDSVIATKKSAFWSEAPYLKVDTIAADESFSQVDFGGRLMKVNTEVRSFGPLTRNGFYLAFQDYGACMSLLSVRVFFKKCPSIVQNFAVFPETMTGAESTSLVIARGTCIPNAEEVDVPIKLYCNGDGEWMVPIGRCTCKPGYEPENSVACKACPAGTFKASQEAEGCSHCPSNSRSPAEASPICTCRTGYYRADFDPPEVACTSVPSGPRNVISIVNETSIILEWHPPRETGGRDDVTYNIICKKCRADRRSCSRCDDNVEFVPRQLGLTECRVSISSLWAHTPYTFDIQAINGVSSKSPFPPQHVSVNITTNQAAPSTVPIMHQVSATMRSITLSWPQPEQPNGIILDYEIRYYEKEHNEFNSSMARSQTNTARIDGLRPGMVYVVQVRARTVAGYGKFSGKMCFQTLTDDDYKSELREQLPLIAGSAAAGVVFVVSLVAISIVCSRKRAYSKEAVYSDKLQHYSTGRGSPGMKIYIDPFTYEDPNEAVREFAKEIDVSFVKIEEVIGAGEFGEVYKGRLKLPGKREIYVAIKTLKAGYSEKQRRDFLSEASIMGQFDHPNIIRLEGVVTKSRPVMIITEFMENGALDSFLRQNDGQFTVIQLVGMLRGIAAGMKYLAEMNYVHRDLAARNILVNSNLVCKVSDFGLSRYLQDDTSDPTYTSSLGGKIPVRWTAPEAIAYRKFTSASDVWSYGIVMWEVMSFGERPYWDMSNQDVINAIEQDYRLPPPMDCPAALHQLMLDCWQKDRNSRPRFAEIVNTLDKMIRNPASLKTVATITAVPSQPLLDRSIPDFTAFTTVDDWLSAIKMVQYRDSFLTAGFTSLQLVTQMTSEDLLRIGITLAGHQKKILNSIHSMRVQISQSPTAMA
# [2] = target: T2, Ephrin type-B receptor 2 (Homo sapiens) (UniProt P29323); settings: at 1 µM
# T2 sequence (whole entry): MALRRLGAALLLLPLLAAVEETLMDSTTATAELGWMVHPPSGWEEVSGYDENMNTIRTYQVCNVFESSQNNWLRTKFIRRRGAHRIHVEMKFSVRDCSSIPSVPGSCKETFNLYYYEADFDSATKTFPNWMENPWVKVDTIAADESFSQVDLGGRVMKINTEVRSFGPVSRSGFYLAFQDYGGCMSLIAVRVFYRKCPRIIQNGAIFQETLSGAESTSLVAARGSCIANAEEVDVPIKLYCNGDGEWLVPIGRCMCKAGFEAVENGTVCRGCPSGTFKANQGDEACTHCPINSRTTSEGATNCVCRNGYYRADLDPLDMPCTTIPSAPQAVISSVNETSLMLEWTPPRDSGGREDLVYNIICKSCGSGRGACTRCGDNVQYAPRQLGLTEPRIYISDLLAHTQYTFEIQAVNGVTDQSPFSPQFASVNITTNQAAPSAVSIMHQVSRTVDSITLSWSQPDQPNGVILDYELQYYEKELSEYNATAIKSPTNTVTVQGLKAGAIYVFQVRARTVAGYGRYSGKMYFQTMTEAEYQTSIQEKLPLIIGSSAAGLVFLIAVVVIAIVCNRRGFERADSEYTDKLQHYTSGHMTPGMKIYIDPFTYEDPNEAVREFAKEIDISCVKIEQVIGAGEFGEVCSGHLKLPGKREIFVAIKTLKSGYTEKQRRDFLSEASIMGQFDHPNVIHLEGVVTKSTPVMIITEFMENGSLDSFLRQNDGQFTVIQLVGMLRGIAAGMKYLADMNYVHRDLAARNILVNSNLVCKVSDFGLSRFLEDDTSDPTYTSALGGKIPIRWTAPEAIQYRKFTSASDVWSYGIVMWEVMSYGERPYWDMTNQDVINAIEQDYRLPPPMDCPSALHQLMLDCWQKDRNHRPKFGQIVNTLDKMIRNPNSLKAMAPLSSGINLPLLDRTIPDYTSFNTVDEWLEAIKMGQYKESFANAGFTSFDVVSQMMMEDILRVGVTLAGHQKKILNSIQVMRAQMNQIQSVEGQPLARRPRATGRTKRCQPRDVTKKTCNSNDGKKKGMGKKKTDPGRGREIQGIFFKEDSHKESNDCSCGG
# [3] = target: T2, Ephrin type-B receptor 2 (Homo sapiens); settings: at 10 µM
# [4] = target: T3, Ephrin type-B receptor 3 (Homo sapiens) (UniProt P54753); settings: at 1 µM
# T3 sequence (whole entry): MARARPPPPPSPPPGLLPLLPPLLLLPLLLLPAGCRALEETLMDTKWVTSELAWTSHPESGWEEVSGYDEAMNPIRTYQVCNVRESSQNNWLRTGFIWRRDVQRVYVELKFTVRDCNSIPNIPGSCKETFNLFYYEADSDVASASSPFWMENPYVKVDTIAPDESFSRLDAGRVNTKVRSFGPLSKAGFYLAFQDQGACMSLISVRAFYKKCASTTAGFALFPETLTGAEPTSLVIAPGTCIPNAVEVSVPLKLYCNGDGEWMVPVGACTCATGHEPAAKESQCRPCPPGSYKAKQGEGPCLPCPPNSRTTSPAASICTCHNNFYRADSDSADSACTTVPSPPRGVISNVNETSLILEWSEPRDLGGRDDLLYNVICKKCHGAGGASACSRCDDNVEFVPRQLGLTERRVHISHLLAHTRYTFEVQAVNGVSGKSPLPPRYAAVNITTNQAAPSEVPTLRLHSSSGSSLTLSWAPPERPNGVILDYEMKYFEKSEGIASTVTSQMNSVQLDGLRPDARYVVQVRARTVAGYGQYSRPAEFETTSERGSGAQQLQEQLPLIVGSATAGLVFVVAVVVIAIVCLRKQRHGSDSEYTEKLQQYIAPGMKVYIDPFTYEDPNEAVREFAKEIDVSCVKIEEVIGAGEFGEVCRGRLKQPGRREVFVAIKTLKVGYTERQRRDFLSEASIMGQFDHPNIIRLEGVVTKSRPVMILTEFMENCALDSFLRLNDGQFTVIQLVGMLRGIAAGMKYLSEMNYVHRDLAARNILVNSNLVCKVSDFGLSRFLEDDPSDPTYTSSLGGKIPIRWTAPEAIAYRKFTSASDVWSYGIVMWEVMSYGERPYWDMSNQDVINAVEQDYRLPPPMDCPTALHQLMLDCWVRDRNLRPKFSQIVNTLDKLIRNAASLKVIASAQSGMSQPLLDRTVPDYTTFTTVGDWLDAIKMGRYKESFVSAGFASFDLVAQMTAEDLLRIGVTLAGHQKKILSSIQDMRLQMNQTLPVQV
# [5] = target: T3, Ephrin type-B receptor 3 (Homo sapiens); settings: at 10 µM
# [6] = target: T4, Ephrin type-B receptor 4 (Homo sapiens) (UniProt P54760); settings: at 1 µM
# T4 sequence (whole entry): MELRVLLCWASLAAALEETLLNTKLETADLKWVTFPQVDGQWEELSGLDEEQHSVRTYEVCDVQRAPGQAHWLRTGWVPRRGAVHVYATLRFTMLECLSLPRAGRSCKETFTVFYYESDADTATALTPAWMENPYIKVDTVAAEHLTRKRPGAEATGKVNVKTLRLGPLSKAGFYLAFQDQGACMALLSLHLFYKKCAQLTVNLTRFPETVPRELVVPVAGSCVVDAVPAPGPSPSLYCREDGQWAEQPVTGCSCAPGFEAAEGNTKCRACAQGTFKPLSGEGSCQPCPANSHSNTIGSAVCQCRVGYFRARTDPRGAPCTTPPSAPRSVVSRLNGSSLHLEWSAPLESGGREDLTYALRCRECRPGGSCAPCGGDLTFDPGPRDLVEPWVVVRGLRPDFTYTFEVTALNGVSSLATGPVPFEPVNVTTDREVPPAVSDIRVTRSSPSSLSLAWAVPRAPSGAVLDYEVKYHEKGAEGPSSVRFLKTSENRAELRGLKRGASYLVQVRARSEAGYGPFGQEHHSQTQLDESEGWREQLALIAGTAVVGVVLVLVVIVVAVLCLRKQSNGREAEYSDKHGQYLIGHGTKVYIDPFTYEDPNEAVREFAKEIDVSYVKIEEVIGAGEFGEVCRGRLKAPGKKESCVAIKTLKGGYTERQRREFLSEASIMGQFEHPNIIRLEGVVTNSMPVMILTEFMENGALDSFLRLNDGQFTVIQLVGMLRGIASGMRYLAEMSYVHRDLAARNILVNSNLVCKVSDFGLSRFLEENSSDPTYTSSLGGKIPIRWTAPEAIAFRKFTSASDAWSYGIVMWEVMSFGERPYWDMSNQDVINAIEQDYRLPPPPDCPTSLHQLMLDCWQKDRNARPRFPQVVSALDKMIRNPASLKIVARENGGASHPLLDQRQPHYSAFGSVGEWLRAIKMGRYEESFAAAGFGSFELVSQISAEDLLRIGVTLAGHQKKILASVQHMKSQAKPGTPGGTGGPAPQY
# [7] = target: T4, Ephrin type-B receptor 4 (Homo sapiens); settings: at 10 µM
# [8] = target: Receptor tyrosine-protein kinase erbB-4 (Homo sapiens) (UniProt Q15303); settings: at 1 µM
# [9] = target: Receptor tyrosine-protein kinase erbB-4 (Homo sapiens) (UniProt Q15303); settings: at 10 µM
# [10] = target: Focal adhesion kinase 1 (Homo sapiens) (UniProt Q05397); settings: at 1 µM
# Focal adhesion kinase 1 (Homo sapiens), sequence (Q05397 2-1052 limits assumed): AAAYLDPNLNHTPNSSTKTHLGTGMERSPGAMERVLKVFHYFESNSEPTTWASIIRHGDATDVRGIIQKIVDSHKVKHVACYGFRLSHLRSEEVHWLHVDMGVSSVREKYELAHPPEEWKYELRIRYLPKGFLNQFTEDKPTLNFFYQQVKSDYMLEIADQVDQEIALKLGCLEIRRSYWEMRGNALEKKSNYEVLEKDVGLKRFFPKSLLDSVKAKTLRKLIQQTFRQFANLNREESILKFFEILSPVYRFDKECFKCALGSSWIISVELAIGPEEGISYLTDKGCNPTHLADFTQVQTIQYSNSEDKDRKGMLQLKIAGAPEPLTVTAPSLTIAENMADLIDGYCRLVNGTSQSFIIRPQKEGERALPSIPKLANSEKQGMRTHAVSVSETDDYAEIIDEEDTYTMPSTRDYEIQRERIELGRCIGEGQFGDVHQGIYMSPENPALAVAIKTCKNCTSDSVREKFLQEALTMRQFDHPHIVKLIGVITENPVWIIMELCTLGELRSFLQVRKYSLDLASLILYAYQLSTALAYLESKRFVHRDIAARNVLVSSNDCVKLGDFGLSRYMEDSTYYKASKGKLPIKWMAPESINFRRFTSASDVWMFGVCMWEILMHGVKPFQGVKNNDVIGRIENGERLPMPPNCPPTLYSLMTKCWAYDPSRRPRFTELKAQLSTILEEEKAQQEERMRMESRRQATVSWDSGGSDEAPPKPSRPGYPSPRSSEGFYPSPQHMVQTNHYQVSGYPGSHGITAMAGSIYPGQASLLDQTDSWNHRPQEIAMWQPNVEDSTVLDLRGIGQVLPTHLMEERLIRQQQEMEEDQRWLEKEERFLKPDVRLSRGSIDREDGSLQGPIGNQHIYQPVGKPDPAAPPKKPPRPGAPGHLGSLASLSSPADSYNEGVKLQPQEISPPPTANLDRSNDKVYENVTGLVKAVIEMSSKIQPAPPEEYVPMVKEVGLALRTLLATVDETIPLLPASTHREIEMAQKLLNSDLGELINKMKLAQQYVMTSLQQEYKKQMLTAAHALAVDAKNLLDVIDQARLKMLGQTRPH
# Receptor tyrosine-protein kinase erbB-4 (Homo sapiens), sequence (Q15303 whole entry): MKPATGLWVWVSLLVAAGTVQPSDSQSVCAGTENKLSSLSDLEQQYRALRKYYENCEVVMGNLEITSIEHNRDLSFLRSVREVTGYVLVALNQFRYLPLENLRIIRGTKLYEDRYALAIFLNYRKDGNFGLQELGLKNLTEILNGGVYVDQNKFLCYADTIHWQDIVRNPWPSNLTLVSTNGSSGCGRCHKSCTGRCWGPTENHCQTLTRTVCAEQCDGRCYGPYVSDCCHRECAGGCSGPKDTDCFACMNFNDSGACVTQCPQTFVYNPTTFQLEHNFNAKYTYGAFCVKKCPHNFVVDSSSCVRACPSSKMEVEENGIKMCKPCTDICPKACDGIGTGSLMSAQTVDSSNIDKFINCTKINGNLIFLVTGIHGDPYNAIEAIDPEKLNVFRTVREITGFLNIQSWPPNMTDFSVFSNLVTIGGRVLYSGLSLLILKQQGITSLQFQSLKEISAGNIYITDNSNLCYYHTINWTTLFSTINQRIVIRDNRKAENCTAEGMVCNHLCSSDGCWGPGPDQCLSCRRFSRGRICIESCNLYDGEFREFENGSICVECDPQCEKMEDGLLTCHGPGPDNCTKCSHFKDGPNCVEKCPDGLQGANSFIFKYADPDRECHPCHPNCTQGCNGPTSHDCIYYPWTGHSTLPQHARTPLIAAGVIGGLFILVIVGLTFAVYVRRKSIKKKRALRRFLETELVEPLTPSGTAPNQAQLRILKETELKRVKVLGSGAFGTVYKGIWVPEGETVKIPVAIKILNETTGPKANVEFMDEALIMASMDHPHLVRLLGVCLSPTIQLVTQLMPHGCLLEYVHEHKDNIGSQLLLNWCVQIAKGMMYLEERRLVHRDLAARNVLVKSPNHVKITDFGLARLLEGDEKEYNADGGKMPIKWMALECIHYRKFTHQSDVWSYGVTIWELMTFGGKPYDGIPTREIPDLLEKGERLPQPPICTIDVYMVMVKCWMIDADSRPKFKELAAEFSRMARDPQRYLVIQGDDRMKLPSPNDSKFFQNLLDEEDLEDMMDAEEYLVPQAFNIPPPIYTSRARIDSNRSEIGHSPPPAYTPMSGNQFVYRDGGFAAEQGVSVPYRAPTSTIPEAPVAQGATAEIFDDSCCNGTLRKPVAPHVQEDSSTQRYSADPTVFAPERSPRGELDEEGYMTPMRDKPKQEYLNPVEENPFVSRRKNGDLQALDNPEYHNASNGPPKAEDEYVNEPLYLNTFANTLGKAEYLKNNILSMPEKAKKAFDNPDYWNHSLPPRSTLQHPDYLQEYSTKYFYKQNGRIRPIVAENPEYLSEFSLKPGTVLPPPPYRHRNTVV
compound,measurement,setting,value
Cc1ccc(S(=O)(=O)/C=C/C#N)cc1,residual activity,[1],92%
same,residual activity,[2],122%
same,residual activity,[3],126%
same,residual activity,[4],118% (inactive)
same,residual activity,[5],111%
same,residual activity,[6],97%
same,residual activity,[7],90%
same,residual activity,[8],95%
same,residual activity,[9],90%
same,residual activity,[10],105%
